Measurements: the supplement of paper PMC6555819

Assays:
Test in all cases: PBM binding z-score (relative to random genomic background probes); higher = stronger binding; sequences stand for … in GC…GCGATTGACAGCGTAGAATGAAGG
[1] = test system: FXR:RXRa (NR concentration 270 nM, RXRa partner concentration 90 nM)
Outline: (§1)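 Random background probes are the reference for binding z-scores. These scores derive from regression-normalized fluorescence on custom Agilent 4×180K protein-binding microarrays incubated 1 h with ligand-free nuclear receptor dimers. Binding was detected with antibodies against each partner (one per run).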

[2] = test system: LXRa:RXRa (NR concentration 270 nM, RXRa partner concentration 90 nM)
Outline: as §1

[3] = test system: LXRa homodimer (NR concentration 270 nM)
Outline: as §1

[4] = test system: LXRb:RXRa (NR concentration 270 nM, RXRa partner concentration 90 nM)
Outline: as §1

[5] = test system: LXRb homodimer (NR concentration 270 nM)
Outline: as §1

[6] = test system: PPARa:RXRa (NR concentration 270 nM, RXRa partner concentration 90 nM)
Outline: as §1

[7] = test system: PPARg:RXRa (NR concentration 180 nM, RXRa partner concentration 90 nM)
Outline: as §1

[8] = test system: PPARg:RXRa 270nM:90nM, anti-RXR (NR concentration 270 nM, RXRa partner concentration 90 nM)
Outline: as §1

[9] = test system: PPARg:RXRa 30nM:10nM, anti-RXR (NR concentration 30 nM, RXRa partner concentration 10 nM)
Outline: as §1

[10] = test system: PPARg:RXRa 90nM:30nM, anti-RXR (NR concentration 90 nM, RXRa partner concentration 30 nM)
Outline: as §1

[11] = test system: PPARg:RXRa DBDmut IVT, anti-RXR (DBD mutation: RXRa K156A/R161A, NR concentration 270 nM, RXRa partner concentration 90 nM)
Outline: as §1

[12] = test system: PPARg:RXRa IVT, anti-PPARg (NR concentration 270 nM, RXRa partner concentration 90 nM)
Outline: as §1

[13] = test system: PPARg DBDmut:RXRa IVT, anti-PPARg (DBD mutation: PPARg1 K132A/R137A, NR concentration 270 nM, RXRa partner concentration 90 nM)
Outline: as §1

[14] = test system: PPARg DBDmut IVT, anti-PPARg (DBD mutation: PPARg1 K132A/R137A, NR concentration 270 nM)
Outline: as §1

[15] = test system: PPARg homodimer (NR concentration 180 nM)
Outline: as §1

[16] = test system: PXR:RXRa (NR concentration 270 nM, RXRa partner concentration 90 nM)
Outline: as §1

[17] = test system: PXR homodimer (NR concentration 270 nM)
Outline: as §1

[18] = test system: RARa:RXR (NR concentration 270 nM, RXRa partner concentration 90 nM)
Outline: as §1

[19] = test system: RARa homodimer (NR concentration 270 nM)
Outline: as §1

[20] = test system: RARb:RXRa (NR concentration 270 nM, RXRa partner concentration 90 nM)
Outline: as §1

Sequence | PBM binding z-score [1] | PBM binding z-score [2] | PBM binding z-score [3] | PBM binding z-score [4] | PBM binding z-score [5] | PBM binding z-score [6] | PBM binding z-score [7] | PBM binding z-score [8] | PBM binding z-score [9] | PBM binding z-score [10] | PBM binding z-score [11] | PBM binding z-score [12] | PBM binding z-score [13] | PBM binding z-score [14] | PBM binding z-score [15] | PBM binding z-score [16] | PBM binding z-score [17] | PBM binding z-score [18] | PBM binding z-score [19] | PBM binding z-score [20]
TCTCGGAGGACACGAAAGGTCAGAGCGCGACATC | 3.05 | 4.07 | 2.95 | 3.16 | -0.239 | 3.64 | 1.36 | 2.96 | 2.26 | 2.66 | 1.45 | 1.17 | -0.212 | -0.0951 | 3.06 | 4.27 | 0.685 | 4.73 | 1.1 | 4.27
TGTCAAAGTTCATAGGTAACGTAAGTATCCACAC | 6.65 | 5.95 | 4.17 | 4.02 | 1.38 | 5.13 | 7.92 | 7.41 | 4.42 | 6.63 | 0.217 | 4.39 | 1.15 | 2.16 | 1.89 | 5.05 | 3.32 | 4.15 | 0.391 | 4.9
CCTTACGGGTCAAGCTTATAGCACGGGTGGTACG | 5.81 | 3.52 | -0.087 | 3.04 | 0.0884 | 4.93 | 4.12 | 4.65 | 1.87 | 3.43 | 2.26 | 3.48 | 0.116 | -0.188 | 1.56 | 2.77 | -0.265 | 3.81 | 0.95 | 4.05
ATATGTAGGTTAGCTGGGGTCAATCAGACTAGGC | 4.21 | 5.44 | 1.4 | 4.65 | 1.47 | 5.14 | 5.84 | 5.34 | 2.61 | 4.68 | 6.88 | 6.36 | 2.08 | 1.26 | 2.34 | 6 | 1.44 | 5.08 | 1.21 | 3.04
AGTCAAAGTTCAGGACGAGTTAACGTAAAGCACG | 3.79 | 3.99 | 1.02 | 1.9 | 0.173 | 3.38 | 4.32 | 4.63 | 2.21 | 4.17 | -0.151 | 1.53 | 0.0233 | 0.458 | 1.18 | 3.59 | 1.43 | 2.4 | 1.1 | 4.21
CAAACTAGGTCAAGGTCAAACTCGGTTTGTGCCA | 7.27 | 5.63 | 4.45 | 4.69 | 1.71 | 6.2 | 9.59 | 7.65 | 6.72 | 7.91 | 7.83 | 8.72 | 1.79 | 1.1 | 2.32 | 5.44 | 2.6 | 5.03 | 1.19 | 5.27
CCTTAAGGGTCACTCCAGGTTATAGCATCGGAGT | 6.75 | 7.97 | 3.36 | 5.9 | 0.565 | 5.33 | 4.86 | 5.1 | 2.01 | 4.34 | 3.17 | 4.07 | 0.0681 | 0.102 | 2.47 | 5.59 | 0.47 | 4.49 | 0.956 | 4.97
TCTATTAGTTCAAGGGCAACCGACGAGTCCGTTT | 1.82 | 1.97 | 1.24 | 1.45 | 0.602 | 2.23 | 0.394 | 2.66 | 3.94 | 3.37 | 2.36 | 1.14 | 0.61 | 1.22 | 1.87 | 2.28 | 2.5 | 1.55 | 1.41 | 3.08
ACTATTAGTTGACTTAGGGCAACCGTTACGACGC | 0.212 | 0.547 | 0.268 | 0.434 | 0.514 | 0.372 | 0.776 | 0.417 | 0.154 | 0.461 | 0.596 | 0.527 | 1.12 | 0.546 | 0.51 | 0.554 | 0.502 | 0.863 | 0.271 | 0.949
TGAATGAGGTTAAAGCTCAGGGAACGTGGCGTCG | 2.94 | 1.92 | -0.466 | 0.894 | -0.222 | 3.6 | 2.86 | 4 | 2.09 | 3.82 | 2.25 | 2.59 | -0.0715 | 0.871 | 0.0932 | 1.07 | -0.806 | 1.84 | -0.696 | 1.78
CCTTACGGGTCACGAGTTTATAGCACGACGAGCG | 6.13 | 3.82 | 0.393 | 3.41 | 0.252 | 5.25 | 5.99 | 5.87 | 2.81 | 4.64 | 4.46 | 5.06 | 0.736 | 0.94 | 2.53 | 4.8 | 2 | 4.85 | 0.68 | 4.27
ACTTACGGGTCAACGAGGTTATTGCACGCGTATA | 6.87 | 5.03 | 1.72 | 4.44 | 0.685 | 5.64 | 5.89 | 5.22 | 1.88 | 3.88 | 3.11 | 3.97 | 1.27 | 2.63 | 3.35 | 5.53 | 5.35 | 5.36 | 1.38 | 4.19
TCAGACAGGTGAAGCTAACTCAGGTACGCAGTCG | 0.462 | 0.31 | -0.268 | 0.231 | -0.92 | 0.744 | 0.519 | 1.5 | 3.44 | 2.75 | 2.31 | 0.713 | 0.0407 | -0.303 | 0.616 | 0.0875 | 0.111 | 0.285 | 0.225 | 0.749
CGTCCTAGGTCAATGCTAGGTCAGTGAAAGCATT | 3.74 | 3.83 | 1.98 | 2.38 | 0.076 | 3.34 | 1.92 | 2.52 | 0.255 | 1.31 | 3.18 | 3.31 | -0.391 | -0.333 | 2.76 | 2.57 | -0.195 | 4.13 | -0.0967 | 4.06
